# Measurements taken from the supplement of paper PMC6411743.
# ± gives the standard deviation of the averaged measurements. About 6,200 targets were measured; listed, in parts, are those with the largest changes and a random draw of the rest.
# Legend:
# Assay in all cases: NP40-soluble protein abundance relative to vehicle (solubility fold change) (ratio); higher = more soluble protein in presence of AMP-PNP
# UniProt Q9BY77|Q9BY77-2 = molecular target: T1, UniProt Q9BY77|Q9BY77-2
# T1 sequence (whole entry): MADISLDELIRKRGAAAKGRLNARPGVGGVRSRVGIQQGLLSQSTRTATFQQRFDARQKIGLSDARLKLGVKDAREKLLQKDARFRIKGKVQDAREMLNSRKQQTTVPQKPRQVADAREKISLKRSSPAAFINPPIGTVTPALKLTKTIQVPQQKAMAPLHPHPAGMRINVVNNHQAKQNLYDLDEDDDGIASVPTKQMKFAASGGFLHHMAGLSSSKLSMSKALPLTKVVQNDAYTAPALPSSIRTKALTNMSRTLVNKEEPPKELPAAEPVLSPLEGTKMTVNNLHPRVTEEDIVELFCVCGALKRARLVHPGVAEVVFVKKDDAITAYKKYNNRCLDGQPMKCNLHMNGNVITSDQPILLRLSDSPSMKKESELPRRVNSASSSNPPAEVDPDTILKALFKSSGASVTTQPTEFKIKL
# How it was run: (§1)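 In three independent experiments, Jurkat crude lysate made by Dounce homogenisation was treated for 10 min at room temperature and then 3 min at 37 °C with eight concentrations ranging from 0.1 to 10 mM. It was then solubilised with 0.8% NP40 plus benzonase for 60 min at 4 °C and ultracentrifuged. The supernatant was TMT-labelled for LC-MS/MS, and each value is the fold change against the detergent-processed vehicle for the same replicate, using vsn-normalised intensities.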
# UniProt Q9H9J4|Q9H9J4-2 = molecular target: T2, UniProt Q9H9J4|Q9H9J4-2
# T2 sequence (whole entry): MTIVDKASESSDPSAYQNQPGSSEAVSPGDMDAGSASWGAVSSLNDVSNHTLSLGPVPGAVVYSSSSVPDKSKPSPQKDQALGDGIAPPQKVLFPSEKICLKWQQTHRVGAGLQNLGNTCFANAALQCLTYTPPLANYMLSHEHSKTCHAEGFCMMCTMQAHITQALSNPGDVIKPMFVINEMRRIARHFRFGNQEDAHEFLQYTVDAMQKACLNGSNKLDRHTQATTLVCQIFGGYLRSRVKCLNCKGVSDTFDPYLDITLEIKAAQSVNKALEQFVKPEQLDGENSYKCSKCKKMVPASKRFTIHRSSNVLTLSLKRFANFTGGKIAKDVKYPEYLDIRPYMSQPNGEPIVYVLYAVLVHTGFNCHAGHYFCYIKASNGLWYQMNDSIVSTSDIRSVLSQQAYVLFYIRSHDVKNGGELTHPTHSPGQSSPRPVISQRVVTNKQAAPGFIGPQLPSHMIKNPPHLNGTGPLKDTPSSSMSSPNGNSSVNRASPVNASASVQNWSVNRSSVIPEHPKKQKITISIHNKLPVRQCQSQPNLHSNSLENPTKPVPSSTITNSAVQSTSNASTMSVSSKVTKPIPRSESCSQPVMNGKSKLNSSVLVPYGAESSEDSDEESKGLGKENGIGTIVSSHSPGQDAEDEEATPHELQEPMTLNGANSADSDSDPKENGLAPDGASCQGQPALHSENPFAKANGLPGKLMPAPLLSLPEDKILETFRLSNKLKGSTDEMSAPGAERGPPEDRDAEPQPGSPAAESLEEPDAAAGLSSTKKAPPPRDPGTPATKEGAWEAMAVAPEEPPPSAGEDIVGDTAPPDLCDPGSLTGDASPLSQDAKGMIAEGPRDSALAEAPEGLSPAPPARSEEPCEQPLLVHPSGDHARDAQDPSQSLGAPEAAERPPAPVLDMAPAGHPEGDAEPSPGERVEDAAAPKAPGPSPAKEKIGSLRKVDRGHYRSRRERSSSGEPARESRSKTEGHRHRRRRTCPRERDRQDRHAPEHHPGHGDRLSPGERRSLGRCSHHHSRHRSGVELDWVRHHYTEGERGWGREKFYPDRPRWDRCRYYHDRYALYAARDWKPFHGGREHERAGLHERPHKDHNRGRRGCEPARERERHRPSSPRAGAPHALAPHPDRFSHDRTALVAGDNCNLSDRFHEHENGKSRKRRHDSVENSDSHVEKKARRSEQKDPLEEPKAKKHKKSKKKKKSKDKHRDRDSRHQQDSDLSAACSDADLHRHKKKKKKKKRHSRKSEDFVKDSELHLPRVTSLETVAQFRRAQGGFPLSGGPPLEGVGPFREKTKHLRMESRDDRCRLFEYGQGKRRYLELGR
# How it was run: as §1
# UniProt Q9NPJ3 = molecular target: T3, UniProt Q9NPJ3
# T3 sequence (whole entry): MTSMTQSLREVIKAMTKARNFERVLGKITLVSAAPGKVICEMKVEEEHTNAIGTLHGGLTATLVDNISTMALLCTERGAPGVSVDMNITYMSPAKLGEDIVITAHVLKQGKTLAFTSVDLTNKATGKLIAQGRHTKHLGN
# How it was run: as §1
# [1] = molecular target: T4, UniProt Q9NQ86-4|E9PBG3|Q9NQ86
# T4 sequence (whole entry): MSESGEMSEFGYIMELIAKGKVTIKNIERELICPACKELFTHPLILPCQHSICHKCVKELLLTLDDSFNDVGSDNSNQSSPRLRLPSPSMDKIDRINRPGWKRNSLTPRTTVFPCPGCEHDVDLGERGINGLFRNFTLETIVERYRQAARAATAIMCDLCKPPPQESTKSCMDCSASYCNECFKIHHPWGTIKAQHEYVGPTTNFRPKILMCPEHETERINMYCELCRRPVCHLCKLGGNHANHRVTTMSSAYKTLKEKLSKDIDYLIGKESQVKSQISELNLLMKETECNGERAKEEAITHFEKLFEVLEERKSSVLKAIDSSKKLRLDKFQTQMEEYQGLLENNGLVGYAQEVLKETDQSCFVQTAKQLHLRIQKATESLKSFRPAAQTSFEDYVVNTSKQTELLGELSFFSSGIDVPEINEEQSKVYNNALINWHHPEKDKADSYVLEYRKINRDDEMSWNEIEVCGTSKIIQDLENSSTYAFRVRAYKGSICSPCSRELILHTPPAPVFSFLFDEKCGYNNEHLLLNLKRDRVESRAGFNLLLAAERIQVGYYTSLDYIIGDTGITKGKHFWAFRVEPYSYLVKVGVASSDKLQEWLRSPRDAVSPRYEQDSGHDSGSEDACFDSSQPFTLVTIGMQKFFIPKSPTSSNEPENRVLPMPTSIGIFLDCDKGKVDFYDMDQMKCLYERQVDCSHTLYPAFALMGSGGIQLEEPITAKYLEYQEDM
# How it was run: as §1
# UniProt Q9NUS5 = molecular target: T5, UniProt Q9NUS5
# T5 sequence (whole entry): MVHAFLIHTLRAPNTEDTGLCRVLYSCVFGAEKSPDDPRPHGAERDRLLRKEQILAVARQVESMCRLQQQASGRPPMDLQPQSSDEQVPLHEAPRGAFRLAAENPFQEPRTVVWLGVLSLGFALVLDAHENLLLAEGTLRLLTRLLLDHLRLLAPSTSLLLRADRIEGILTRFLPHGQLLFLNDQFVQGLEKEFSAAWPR
# How it was run: as §1
# [2] = molecular target: T6, UniProt Q9NVH6|Q9NVH6-7|Q9NVH6-8
# T6 sequence (whole entry): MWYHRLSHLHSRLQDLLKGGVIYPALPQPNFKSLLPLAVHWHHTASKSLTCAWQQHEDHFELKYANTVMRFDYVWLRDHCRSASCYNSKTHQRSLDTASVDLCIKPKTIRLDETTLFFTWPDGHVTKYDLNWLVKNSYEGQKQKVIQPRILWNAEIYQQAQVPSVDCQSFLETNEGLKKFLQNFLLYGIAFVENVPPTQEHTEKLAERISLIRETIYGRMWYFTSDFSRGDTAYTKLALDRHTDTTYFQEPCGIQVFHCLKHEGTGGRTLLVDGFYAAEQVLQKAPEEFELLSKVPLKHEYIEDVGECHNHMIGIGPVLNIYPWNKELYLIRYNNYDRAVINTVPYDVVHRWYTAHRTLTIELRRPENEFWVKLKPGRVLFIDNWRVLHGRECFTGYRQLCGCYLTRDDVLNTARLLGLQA
# How it was run: as §1
# VRK1 = molecular target: T7, VRK1 (UniProt Q99986)
# T7 sequence (whole entry): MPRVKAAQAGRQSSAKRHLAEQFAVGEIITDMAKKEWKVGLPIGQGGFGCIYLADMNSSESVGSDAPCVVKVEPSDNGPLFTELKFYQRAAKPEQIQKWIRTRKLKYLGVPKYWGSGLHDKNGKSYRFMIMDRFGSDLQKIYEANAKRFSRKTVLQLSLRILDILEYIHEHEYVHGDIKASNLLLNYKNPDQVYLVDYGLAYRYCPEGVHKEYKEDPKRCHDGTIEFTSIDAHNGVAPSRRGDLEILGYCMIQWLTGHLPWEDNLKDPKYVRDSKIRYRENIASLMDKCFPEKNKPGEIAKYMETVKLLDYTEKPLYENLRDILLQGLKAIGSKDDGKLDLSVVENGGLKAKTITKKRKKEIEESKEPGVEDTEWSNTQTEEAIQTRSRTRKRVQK
# How it was run: as §1
smiles,measurement,setting,value
Nc1ncnc2c1ncn2[C@@H]1O[C@H](COP(=O)(O)OP(=O)(O)NP(=O)(O)O)[C@@H](O)[C@H]1O [adenylyl imidodiphosphate],NP40-soluble protein abundance,UniProt Q9BY77|Q9BY77-2; concentration: 6mM,1.17 ± 0.016
same,NP40-soluble protein abundance,UniProt Q9BY77|Q9BY77-2; concentration: 8mM,1.24 ± 0.028
same,NP40-soluble protein abundance,UniProt Q9BY77|Q9BY77-2; concentration: 10mM,1.37 ± 0.081
same,NP40-soluble protein abundance,UniProt Q9H9J4|Q9H9J4-2; concentration: 1mM,1.02 ± 0.026
same,NP40-soluble protein abundance,UniProt Q9H9J4|Q9H9J4-2; concentration: 2mM,1.03 ± 0.035
same,NP40-soluble protein abundance,UniProt Q9H9J4|Q9H9J4-2; concentration: 4mM,1.01 ± 0.035
same,NP40-soluble protein abundance,UniProt Q9H9J4|Q9H9J4-2; concentration: 6mM,0.993 ± 0.011
same,NP40-soluble protein abundance,UniProt Q9H9J4|Q9H9J4-2; concentration: 8mM,1.03 ± 0.03
same,NP40-soluble protein abundance,UniProt Q9H9J4|Q9H9J4-2; concentration: 10mM,1.04 ± 0.04
same,NP40-soluble protein abundance,UniProt Q9NPJ3; concentration: 1mM,0.947 ± 0.014
same,NP40-soluble protein abundance,UniProt Q9NPJ3; concentration: 2mM,0.9081 ± 0.0059
same,NP40-soluble protein abundance,UniProt Q9NPJ3; concentration: 4mM,0.9 ± 0.028
same,NP40-soluble protein abundance,UniProt Q9NPJ3; concentration: 6mM,0.974 ± 0.062
same,NP40-soluble protein abundance,UniProt Q9NPJ3; concentration: 8mM,0.976 ± 0.032
same,NP40-soluble protein abundance,UniProt Q9NPJ3; concentration: 10mM,0.948 ± 0.076
same,NP40-soluble protein abundance,[1]; concentration: 1mM,0.952 ± 0.04
same,NP40-soluble protein abundance,[1]; concentration: 2mM,0.976 ± 0.047
same,NP40-soluble protein abundance,[1]; concentration: 4mM,0.994 ± 0.042
same,NP40-soluble protein abundance,[1]; concentration: 6mM,0.998 ± 0.017
same,NP40-soluble protein abundance,[1]; concentration: 8mM,1 ± 0.044
same,NP40-soluble protein abundance,[1]; concentration: 10mM,1.01 ± 0.023
same,NP40-soluble protein abundance,UniProt Q9NUS5; concentration: 1mM,0.96 ± 0.016
same,NP40-soluble protein abundance,UniProt Q9NUS5; concentration: 2mM,0.936 ± 0.051
same,NP40-soluble protein abundance,UniProt Q9NUS5; concentration: 4mM,0.963 ± 0.02
same,NP40-soluble protein abundance,UniProt Q9NUS5; concentration: 6mM,0.948 ± 0.012
same,NP40-soluble protein abundance,UniProt Q9NUS5; concentration: 8mM,0.938 ± 0.038
same,NP40-soluble protein abundance,UniProt Q9NUS5; concentration: 10mM,0.936 ± 0.041
same,NP40-soluble protein abundance,[2]; concentration: 1mM,0.969 ± 0.051
same,NP40-soluble protein abundance,[2]; concentration: 2mM,0.9817 ± 0.0096
same,NP40-soluble protein abundance,[2]; concentration: 4mM,0.984 ± 0.06
same,NP40-soluble protein abundance,[2]; concentration: 6mM,0.972 ± 0.065
same,NP40-soluble protein abundance,[2]; concentration: 8mM,0.985 ± 0.018
same,NP40-soluble protein abundance,[2]; concentration: 10mM,0.969 ± 0.046
same,NP40-soluble protein abundance,VRK1; concentration: 1mM,1.08 ± 0.036
same,NP40-soluble protein abundance,VRK1; concentration: 2mM,1.1 ± 0.078
same,NP40-soluble protein abundance,VRK1; concentration: 4mM,1.22 ± 0.03
same,NP40-soluble protein abundance,VRK1; concentration: 6mM,1.43 ± 0.061
same,NP40-soluble protein abundance,VRK1; concentration: 8mM,1.51 ± 0.11
same,NP40-soluble protein abundance,VRK1; concentration: 10mM,1.56 ± 0.1
